From PubChem
HTR5A inv ctr: HTR5A inverse agonism, opioid heterodimer counter-screen; P47898; HTR5A cell line, luminescence; inhibition, % at 9.3 µM; actives 0.083% (n = 340,000); AID 504634; in the data active means inhibition mostly above about 23%, no sharp cut-off; inactive means mostly below about 18%;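 further: 0% = cells with DMSO and 100% = no-cell wells with DMSO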
Target sequence (P47898 whole entry, looked up): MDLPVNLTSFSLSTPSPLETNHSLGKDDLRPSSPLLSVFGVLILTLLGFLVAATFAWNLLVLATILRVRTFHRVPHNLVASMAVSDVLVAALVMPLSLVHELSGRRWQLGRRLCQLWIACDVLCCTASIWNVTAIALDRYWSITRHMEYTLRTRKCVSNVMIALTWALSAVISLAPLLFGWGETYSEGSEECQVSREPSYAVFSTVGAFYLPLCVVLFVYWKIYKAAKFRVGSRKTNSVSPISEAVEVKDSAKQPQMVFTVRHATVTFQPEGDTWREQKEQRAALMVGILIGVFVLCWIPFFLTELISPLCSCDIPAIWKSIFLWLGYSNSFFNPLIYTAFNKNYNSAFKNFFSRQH
OPRM1-OPRD1 ag: agonists of human mu-delta opioid receptor heterodimerization; actives 0.3% (n = 340,000); activation, % at 9.3 µM; cells, OPRM1-OPRD1 heterodimerization, luminescence; in the data active means activation above about 18%;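 further: 0% = vehicle-treated cells and 100% = reference agonist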
HTR5A ag: HTR5A agonism, opioid heterodimer counter-screen; actives 0.61% (n = 340,000); HTR5A agonist assay, luminescence, cell-based; activation, % at 9.3 µM; P47898; in the data active means activation mostly above about 9.5%, no sharp cut-off; inactive means mostly below about 7.6%;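 further: 0% = cells with vehicle only and 100% = reference agonist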
OPRM1-OPRD1 inv: mu-delta opioid heterodimer inverse agonism. actives 0.21% (n = 340,000). P35372+P41143. cell-based MOR-DOR heterodimer luminescence. inhibition, % at 9.3 µM; in the data active means inhibition above about 22%, passing the limit was not always enough;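 further: 0% = cells with DMSO and 100% = wells without cells with DMSO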
An asterisk follows results filed as active. Hits are enriched below; roughly 1.1% of the tested compounds scored in any of these assays.

SMILES | HTR5A inv ctr | OPRM1-OPRD1 ag | HTR5A ag | OPRM1-OPRD1 inv
Cc1ccccc1N1CCN(C2CCCN(C(=O)CCC3(C)CC3)C2)CC1 (configuration not stated) | -15 | -4 | 10* | 22
COc1ccc(N2CCN(CCCNC(=O)Cn3c(=O)c4cccn4c4ccccc43)CC2)cc1 | 0 | -2 | 0 | 8
COc1ccc(Cn2c(O)c(C=Nc3ccccc3C(=O)O)c3ccccc3c2=O)cc1 | -17 | 4 | 6 | -21
O=C(NCc1ccccc1Cl)c1ccc[nH]1 | 1 | -1 | 13* | 7
CCOc1ccc(CN(C)C(C)C(=O)NCCc2ccc(F)cc2)cc1 (configuration not stated) | -24 | 1 | 2 | -7
COc1ccccc1C(=O)N/C(=C\c1cn(C)c2ccccc12)C(=O)N1CCOCC1 | 16 | -3 | 11* | 14
COc1cc([C@H]2c3[nH]c4ccccc4c3C[C@H]3C(=O)N4[C@@H](c5cc(OC)c(OC)c(OC)c5)c5[nH]c6ccccc6c5C[C@H]4C(=O)N23)cc(OC)c1OC | -28 | 21* | 10 | -128
COc1ccc(CN2C(=O)C(CC(C)C)Nc3ncnc(N4CCN(c5ccccc5)CC4)c32)cc1 (configuration not stated) | -16 | -2 | 0 | 14
CS(=O)(=O)Nc1ccc(C(=O)Nc2ccccc2-c2ccccc2)cc1 | -2 | -2 | 0 | 9
O=C(ONC1=NCCCCC1)c1c(F)cccc1F | -27 | 3 | 5 | -16
CCC(C)c1ccc(O)c(NC(=O)c2cccnc2)c1 (configuration not stated) | -23 | 0 | 1 | 3
COc1cc(NS(=O)(=O)c2ccc(C)cc2)c2ncccc2c1 | 18 | -9 | -3 | 47*
O=[N+]([O-])c1ccccc1/C=C/C=N/n1c(-c2ccccc2)n[nH]c1=S | -35 | 3 | 13* | -21
CC(Oc1ccccc1F)C(=O)Nc1ccc2ccccc2c1 (configuration not stated) | -16 | 1 | 11* | -5
Cc1occc1C(=O)N1CCCC(CO)(Cc2ccc(F)cc2F)C1 (configuration not stated) | 3 | 0 | 4 | -2
O=C(Cc1ccccc1)NCCc1c[nH]c2ccccc12 | -2 | -2 | 0 | 10
O=C(CCl)N=c1sccn1Cc1ccc(Cl)cc1Cl | -4 | 77* | 53* | -384
COc1ccccc1-n1c(SCC(=O)NCC2CCCO2)nc2c([nH]c3ccccc32)c1=O (configuration not stated) | 38* | -8 | -12 | 45*
COc1ccc(CC(=O)Nc2ccc(-c3nc4cc(C)ccc4o3)c(O)c2)cc1OC | 5 | 1 | 14* | -3
CNC[C@@H](CC1CCCCC1)NC[C@H](CC(C)C)NCCc1cccc(C(F)(F)F)c1 | -14 | 25* | 13* | -140
CCCCc1ccc(NC(=O)CN(C)CC(=O)Nc2ccccc2Cl)cc1 | -7 | 4 | 2 | -16
Cc1cc(C)nc(N2CCCC(C(=O)NCc3cccc(C(F)(F)F)c3)C2)n1 (configuration not stated) | -12 | -2 | 12* | 12
O=C(CSC1=NCCS1)c1ccc(Cl)cc1 | -30 | 2 | 11* | -13
O=C1N/C(=C/c2cccn2-c2ccc(F)cc2)C(=O)N1Cc1ccccc1F | 22 | 4 | 12* | -23
COc1ccc2[nH]cc(CCn3ccc(=O)c(C)c3C)c2c1 | 5 | -2 | 11* | 11
SMILES | HTR5A inv ctr | OPRM1-OPRD1 ag | HTR5A ag | OPRM1-OPRD1 inv
CCOc1ccc(NC(=O)C2CCN(S(=O)(=O)c3ccc4c(c3)NC(=O)C(C)S4)CC2)cc1 (configuration not stated) | -10 | 0 | 10* | 2
CC#CCN(Cc1ccco1)C(=O)c1ccc(OC2CCN(Cc3ccccn3)CC2)cc1 | -30 | -2 | 9.8* | 12
CCC(C)n1c(=O)c(C(=O)Nc2ccccc2S(N)(=O)=O)c(O)c2ccccc21 (configuration not stated) | 8 | 4 | 9.0* | -25
Cc1cc(C)n(-c2nc(Nc3ccccc3)nc(-n3nc(C)cc3C)n2)n1 | 6 | -5 | -1 | 23
CCCCn1c(N)c(N(CC(C)C)C(=O)c2ccc(S(=O)(=O)N3CCCCC3)cc2)c(=O)[nH]c1=O | 3 | -2 | -4 | 11
O=C(Cn1c(=O)n(-c2ccc(F)cc2)c(=O)c2sccc21)NC1CCCCC1 | 21 | -3 | 12* | 14
Nc1nc(CCl)nc(Nc2ccccc2)n1 | 0 | -3 | 0 | 12
Cc1ccccc1NC(=O)N(O)C1(C#N)CCCCC1 | -14 | 0 | 4 | 0
O=C1C(=O)N(CCN2CCOCC2)C(c2ccccn2)/C1=C(/O)c1ccccc1 (configuration not stated) | -42 | -2 | 12* | 11
CSC(C1CCCC1)n1nnc2ccccc21 (configuration not stated) | 10 | -1 | -4 | 4
CN(C)c1nc(SCCOC(=O)Nc2ccccc2)nc(N(C)C)n1 | 14 | 9 | 8.8* | -46
